Data published in the antibiotic and cytotoxicity screens of Wong et al. (2023).
Among all 39,000 compounds or so, about 3,300 (8.5%) were called active. For the sample, actives were picked, then their nearest neighbours and some compounds at random.

system: HepG2; experiment: cytotoxicity call (relative viability < 0.9); conditions: 10 µM

Compound | cytotoxicity call
C[C@@H]1CN([C@H](C)CO)C(=O)c2cc(NS(=O)(=O)c3ccccc3)ccc2O[C@H]1CN(C)S(C)(=O)=O | active
COc1ccc(CN(C)C[C@H]2OCCCC[C@@H](C)Oc3ccc(NC(=O)c4ccncc4)cc3C(=O)N([C@@H](C)CO)C[C@@H]2C)cc1 | inactive
C[C@@H]1CN([C@@H](C)CO)C(=O)Cc2cc(NC(=O)C3CC3)ccc2O[C@H]1CN(C)C(=O)NC1CCCCC1 | inactive
COc1ccc2c3c([nH]c2c1)[C@H](CO)N(Cc1ccncc1)C[C@]13CCN(CC1)Cc1ccc(cc1)-c1ccccn1 | inactive
COc1ccc(CN(C)C[C@H]2Oc3ccc(NC(=O)Nc4ccc(C(F)(F)F)cc4)cc3C(=O)N([C@@H](C)CO)C[C@H]2C)cc1 | active
C[C@@H]1CN([C@@H](C)CO)C(=O)c2cccc(NC(=O)Nc3ccc4c(c3)OCO4)c2O[C@H]1CN(C)Cc1ccc(C(F)(F)F)cc1 | active
C[C@H]1CN([C@@H](C)CO)C(=O)Cc2cc(NC(=O)CCC(F)(F)F)ccc2O[C@H]1CN(C)Cc1ccc(-c2ccccc2)cc1 | active
C[C@@H]1CCCCO[C@@H](CN(C)Cc2ccc(Cl)c(Cl)c2)[C@H](C)CN([C@@H](C)CO)C(=O)c2cc(NC(=O)Cc3ccccc3)ccc2O1 | active
C[C@@H]1CN([C@H](C)CO)C(=O)c2cc(NC(=O)C3CC3)ccc2O[C@H]1CN(C)C(=O)Nc1ccc2c(c1)OCO2 | inactive
O=c1n(-c2ccccc2)c(=O)n2n1CC(COc1ccccc1)=C1[C@@H](CCc3ccccc3)OB(O)C[C@@H]12 | inactive
C[C@H]1CN([C@@H](C)CO)C(=O)c2cc(NC(=O)Nc3cccc4ccccc34)ccc2O[C@H]1CN(C)Cc1ccccc1 | inactive
C[C@@H]1CN([C@H](C)CO)C(=O)c2cccc(NC(=O)Nc3cccc4ccccc34)c2O[C@H]1CN(C)C(=O)Nc1ccc(F)cc1 | inactive
C[C@@H]1CCCCO[C@H](CN(C)Cc2ccccc2)[C@@H](C)CN([C@H](C)CO)C(=O)c2cc(NC(=O)c3ccncc3)ccc2O1 | inactive
COc1ccc(CN(C)C[C@@H]2Oc3ccc(NC(=O)Nc4cccc5ccccc45)cc3CC(=O)N([C@H](C)CO)C[C@H]2C)cc1 | inactive
C[C@@H]1CN([C@H](C)CO)C(=O)c2cc(NC(=O)NC3CCCCC3)ccc2O[C@@H](C)CCCCO[C@@H]1CN(C)Cc1ccc2c(c1)OCO2 | active
CCNC(=O)c1cc2c(c(-c3cccc(-c4cccc(F)c4)c3)n1)[C@@H](CCO)N([S@](=O)C(C)(C)C)C2 | inactive
CC(C)NC(=O)N(C)C[C@@H]1Oc2ccc(NC(=O)C3CCCCC3)cc2CC(=O)N([C@@H](C)CO)C[C@H]1C | inactive
C[C@H](CO)N1C[C@H](C)[C@H](CN(C)CC2CCCCC2)OCCCC[C@H](C)Oc2ccc(NC(=O)Nc3ccccc3)cc2C1=O | active
